# Sampled rows, rich in hits. Any-hit rate of the full collection: about 8.8%.
# HT1080-NT tox = kills 2HG-producing HT-1080-NT fibrosarcoma cells; HT-1080-NT fibrosarcoma viability, CellTiter-Glo ATP luminescence, 48 h; Potency, µM (titrated, usually from 46.1 µM), without a hit: at the highest dose activity, negative = less viability, actives largely listed as cytotoxic; hit rate 1.6% among 360,000; AID 686970;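 note: NT is the 2HG producing partner of a matched IDH1 knockdown line; potency is the fitted concentration of half-maximal effect; 0% = DMSO-treated cells and -100% = media-only wells without cells; nearly all actives have a fitted effect of over 55% in size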
#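 Toxicity toward the 2HG-producing NT line was scored as %Activity, normalised to DMSO and no-cell wells, from CellTiter-Glo luminescence after 48 hours' treatment.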
# IL1B secr inh = inflammasome signaling inhibition, IL-1 beta readout. AID 743279. THP-1 LPS/ATP IL-1B secretion, AlphaLISA, 16 h; active compounds read low. hit rate 4.7% among 360,000. activity change, % at 57.5 µM; in the data active = activity change below about -50%; inconclusive = mostly about -30% to -49%
#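 Secreted IL-1B measured by AlphaLISA bead assay after 16 h compound exposure of THP-1 cells; compounds (final up to 57.5 uM) added 1 h before LPS (250 ng/mL) and ATP (1.25 mM) stimulation; lower signal means less secretion.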
# KB-3-1 tox = kills parental KB-3-1 adenocarcinoma cells | KB-3-1 viability, CellTiter-Glo ATP luminescence, 72 h | hit rate 1.4% among 400,000 | Potency, µM (doses to about 46.1 µM), hits mostly cytotoxic | AID 1347075; note: potency is the fitted concentration of half-maximal effect; nearly all actives have a fitted effect of over 60% in size
#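 Cytotoxicity in the drug-sensitive parental line KB-3-1 was scored as loss of CellTiter-Glo luminescence following 72 h incubation with compound. Values come from curve fitting of normalized concentration-response data.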
# KB-V1 MDR tox = kills drug-selected multidrug resistant KB-V1 cells; KB-V1 MDR cells viability, CellTiter-Glo, 72 h; Potency, µM (highest dose often 46.1 µM), usual class: cytotoxic; hit rate 3.4% among 400,000; AID 1347076; note: potency is the fitted concentration of half-maximal effect; nearly all actives have a fitted effect of over 60% in size
#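 KB-V1 cells (P-gp-expressing MDR subline of KB-3-1) in phenol-red-free DMEM with 10% FBS were exposed to library compounds over a concentration series for 72 h at 37 degrees C. Viability read by CellTiter-Glo luminescence; concentration-effect curves fitted after normalization.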
# HT1080 IDH1KD tx = HT-1080 IDH1 knockdown cell toxicity (counter line). hit rate 2% among 360,000. Potency, µM (doses to about 46.1 µM), for the others: at the top dose activity, negative = toxicity, usual class: cytotoxic. HT-1080 IDH1 knockdown viability, ATP luminescence, 48 h;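 note: potency is the fitted concentration of half-maximal effect; 0% = DMSO wells and -100% = cell-free medium wells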
#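 Using the IDH1-knockdown HT-1080 line run in the same batch and compound series as the NT line, viability after 48 h at 37 °C was determined by CellTiter-Glo luminescence and expressed as % activity.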
# * marks the source's active call; other numbers are inactive results; i = inactive; ? = inconclusive; · = no result shown; [ ] = another dose, or the depositor's remark. Unless noted, calls come from the whole dose curve; as a rule, active = well fitted curve in the direction sought with a large enough effect; inconclusive = small, poorly fitted or top-dose-only effect, or another doubt; inactive = no such curve, though single readings can be large; an effect the other way counts as inactive or inconclusive. Unless noted, % is set by controls: 0 for no effect and ±100 for the full control effect.
SMILES,HT1080-NT tox,IL1B secr inh,KB-3-1 tox,KB-V1 MDR tox,HT1080 IDH1KD tx
O=C(NCCc1ccc2c(c1)OCCO2)c1ccc(F)cc1,-10%,0,i,23µM*,-23%
COc1ccccc1/C=C/C1(C(=O)NC2CCCC2)CC(=O)N1c1ccccc1 (stereo not drawn),16µM*,97,3.7µM*,3.7µM*,?
Nc1ncc(Br)cc1S(=O)(=O)Nc1cc(C(F)(F)F)cc(C(F)(F)F)c1,18µM*,-5,?,?,3.7µM*
Cc1ccc(C2CC(=O)c3cnc(N4CCN(c5ccccc5)CC4)nc3C2)cc1 (stereo not drawn),8%,12,?,5.2µM*,13%
CC1(OC(=O)C2CCCC2)C(=O)C=C2C=C(c3ccsc3)N(CC3CC3)C=C2C1=O (stereo not drawn),4%,46,i,i,1%
Cc1ccc(S(=O)(=O)N2CCN(C(=O)Cn3c(=O)cnc4ccccc43)CC2)cc1,-1%,-10,i,i,11%
COc1ccc(NC(=O)C(Cc2ccccc2)n2cccc2)cc1 (stereo not drawn),-17%,-73*,i,i,-9%
Cc1ccc(NCc2ccccc2)cc1,3%,-17,i,i,1%
Cc1cc(C)n(-c2nnc(Nc3ccc(C)c(C)c3)c3ccccc23)n1,·,·,i,i,·
CCOP(=O)(OCC)C(NC(=O)c1cccs1)c1ccccc1 (stereo not drawn),-5%,36,?,?,-1%
N#CCSc1nnc(SCC#N)s1,-19%,-71*,i,i,-18%
CC(/C=N\NC(=O)Cn1c(C)nc2ccccc21)=C\c1ccccc1,8.2µM*,-3,18µM*,?,21µM*
CSc1ccccc1CNc1nc(NCC2CC2)nc2ccsc12,18µM*,-106*,i,i,21µM*
C=CC(C)N1C(=O)S/C(=C\c2ccc(N3CCOCC3)cc2C)C1=O (stereo not drawn),7%,-77*,?,?,2%
Cn1ccnc1SCC(=O)Nc1ccc(SC(F)F)cc1,22%,-20,i,i,7%
Brc1ccc(OCCCOc2cccc3cccnc23)cc1,2%,-1,i,i,-3%
CCOc1ccc2nc(SCC(=O)NCc3ccc(S(N)(=O)=O)cc3)[nH]c2c1,-4%,0,i,i,0%
COc1cc(C2C3=C(COC3=O)OC(C)(C)Oc3cc4c(cc32)OCO4)cc(OC)c1OC (stereo not drawn),?,16,0.73µM*,3.7µM*,?
CCC(C)(C#CCN1CCCCC1)OCCC#N (stereo not drawn),26%,5,i,i,19%
O=C(NCCc1ccccc1)C(=O)NCCC1CCCCN1S(=O)(=O)c1cccs1 (stereo not drawn),-8%,-18,i,2.3µM*,-2%
CCN(CC)S(=O)(=O)c1ccc(NC(=O)c2cccs2)cc1,-1%,-52*,i,i,-2%
Cc1cc(C)c2sc(N(CCCN(C)C)C(=O)c3ccc(S(=O)(=O)N4CCCc5ccccc54)cc3)nc2c1,18µM*,-67*,?,?,?
COc1ccc(C2=NOC(C(=O)NCc3ccccn3)C2)cc1OC (stereo not drawn),11%,7,i,i,9%
Cc1nnc(N2CCOCC2)c2nn(-c3ccccc3)c(C)c12,0%,2,i,?,-4%
CC(C)COc1ccc(C(=O)Nc2onc3c2CCCC3)cc1,·,·,i,i,·
SMILES,HT1080-NT tox,IL1B secr inh,KB-3-1 tox,KB-V1 MDR tox,HT1080 IDH1KD tx
COc1ccc(CNC(=O)c2sc3nc[nH]c(=O)c3c2C)cc1,·,·,i,i,·
CC1CC(C)CN(CC(=O)Nc2cc(S(=O)(=O)N3CCOCC3)ccc2N2CCCC2)C1 (stereo not drawn),0%[9.24 µM],-8,i,i,0%
O=S(=O)(Nc1ccc2c3c(cccc13)CC2)c1ccccc1,-9%,6,i,i,-4%
Cn1cccc1C(=O)NC(=O)COC(=O)c1ccc(S(C)(=O)=O)cc1,0%,0,i,i,-1%
CCn1c(CNC(=O)c2ccc(OC)cc2)nnc1SCC(=O)Nc1cccc(C)c1C,·,·,i,i,·
Cc1c(C(=O)NCCSCc2ccc(Cl)cc2Cl)cccc1[N+](=O)[O-],?,-58*,?,26µM*,?
Nn1c(SCC(=O)Nc2cccnc2Cl)nnc1-c1ccccc1,1%,14,i,i,-8%
O=C(N/N=C/c1cccc(F)c1)c1c(O)c2ccccc2[nH]c1=O,-8%,18,?,?,-9%
COc1ccc(OC)c(NC(=O)c2c(NCc3ccc(C)o3)sc3c2CCC(C)C3)c1 (stereo not drawn),·,·,i,i,·
Cc1cc2c(cc1S(=O)(=O)N(C)CC(=O)Nc1cccc(C#N)c1)OCC(=O)N2,·,·,i,i,·
N=c1oc2cc(O)ccc2cc1C(=O)Nc1ccc(Br)cc1,?,-90*,23µM*,18µM*,?
Cn1ccc(C(=O)N/N=C/c2c[nH]c3ccccc23)n1,23%,-12,18µM*,i,4%
Cc1cc(C)cc(NC(=O)Nc2ccc3c(c2)N(C)C(=O)CS3)c1,-19%,-50*,?,i,-15%
O=C(Nc1ccc(F)cc1)c1sccc1SCc1cccc(C(F)(F)F)c1,13µM*,-21,i,?,18µM*
CCN1CCCC1Cn1cnc2c([nH]c3ccc(C)cc32)c1=O (stereo not drawn),2%,-58*,i,i,5%
COc1cc2c(oc(=O)c3cc(C)cc(OC)c32)c2c(C3OC(C)C(O)C(C)(O)C3O)ccc(O)c12 (stereo not drawn),?,-101*,?,?,?
Clc1ccc2[nH]c3c(NCCCN4CCOCC4)ncnc3c2c1,?,-90*,i,i,?
CCCCCCCCN1C(=O)[C@H](CC(=O)N2CCN(C(=O)C3CC3)CC2)C[C@@]2(C(=O)OC)CC(C)(C)CC=C12,?,-60*,?,?,?
Cc1cc(C)nc(NC(=O)/C=C/c2ccccc2Cl)c1,-3%,?,i,?,15%
Cc1cc(C(=O)CN2C(=O)c3ccccc3C2=O)c(C)n1C1CC1,9%,-12,i,i,10%
O=C(CCNC(=O)c1ccccc1)NNC(=O)COc1ccccc1Cl,-3%,31,i,i,-13%
CC(C)c1nc2cc3ccccc3cc2[nH]1,-4%,-53*,i,i,-18%
CC(C)[C@H](CO)Nc1nc(Nc2ccc(Cl)c(C(=O)O)c2)c2ncn(C(C)C)c2n1,-2%,8,i,i,0%
O=C1/C(=C/C=C/c2ccccc2)Oc2c1ccc(O)c2CN1CCN(CCO)CC1,-4%,-6,?,i,?
